In PubChem BioAssay (EPA / NIEHS):
Where “and” joins values, the source holds several entries; their conditions need not be identical. Equal values may be shown once. Some compounds were tested as several samples or in several runs, with calls that do not always agree. Calls of active or inactive are those of the source. Rule for the calls: active = hit-call score of the fitted dose curve at least 0.9, where 1 is the maximum; inactive = score below 0.9.

System: not listed separately
Experiment: ATG_RORE_CIS: Attagene CIS-FACTORIAL HepG2 Assay for human RAR-related Orphan Receptor Element (RORE) (AID 2282959)
Details: HepG2 Attagene cis-factorial RORE reporter, mRNA; actives raise or lower the signal
How it was run: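 Fluorescence intensity of reporter-specific cDNA fragments, separated by capillary electrophoresis, gives the signal. Source: HepG2 liver cells transiently transfected with cis-element reporters and exposed 24 h; DMSO-normalized bidirectional fit.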
In the case of `O=C(O)C(F)(OC(F)(F)C(F)(OC(F)(F)C(F)(OC(F)(F)C(F)(F)C(F)(F)F)C(F)(F)F)C(F)(F)F)C(F)(F)F` (stereo not given), the outcome is reported as “inactive”.
For `O=C(O)C(F)(F)C(F)(F)C(F)(F)C(F)(F)C(F)(F)C(F)(F)C(F)(F)C(F)(F)Cl`, the AC50 was 28.4 µM (active) and 57.9 µM (active).
In the case of `c1ccc(-c2ccccc2-c2ccccc2)cc1`, the outcome is reported as “inactive”.
For `CNC(=S)NC`, the outcome was “inactive”.
With `OCCCC(F)(F)C(F)(F)C(F)(F)C(F)(F)C(F)(F)C(F)(F)C(F)(F)F` the AC50 was 247 µM (active) and the outcome was “inactive”.
In the case of `CCN(CC)c1ccc2c(C)cc(=O)oc2c1`, the outcome is reported as “inactive”.
For `O=C(O)C(F)(F)C(F)(F)C(F)(F)C(F)(F)C(F)(F)C(F)(F)C(F)(F)C(F)(F)C(F)(F)C(F)(F)C(F)(F)C(F)(F)C(F)(F)F`, the outcome was “inactive”.
For `FC(F)(F)C(F)(F)C(F)(F)C(F)(F)CCI`, the outcome was “inactive”.
For `C=CC(=O)OCC(F)(F)C(F)(F)C(F)(F)C(F)(F)C(F)(F)C(F)(F)C(F)(F)F`, the outcome was “inactive”.
In the case of `C#C[C@]1(O)CC[C@H]2[C@@H]3CCc4cc(OC)ccc4[C@H]3CC[C@@]21C`, the outcome is reported as “inactive”.
With `O=C(O)C(F)(F)C(F)(F)OC(F)(F)F` the outcome was “inactive”.
With `CCCCCCCCCCCCCCCC[N+](C)(C)Cc1ccccc1` the outcome was “inactive”.
In the case of `CCO[Si](CCC(F)(F)C(F)(F)C(F)(F)C(F)(F)C(F)(F)C(F)(F)F)(OCC)OCC`, the outcome is reported as “inactive”.
In the case of `c1ccc(B(c2ccccc2)c2ccccc2)cc1`, the AC50 is reported as 71.5 µM (active).
With `C=C(C)C(=O)OCCC(F)(F)C(F)(F)C(F)(F)C(F)(F)C(F)(C(F)(F)F)C(F)(F)F` the outcome was “inactive”.
With `COC(=O)C1CCC(C(=O)OC)CC1` (stereo not given) the outcome was “inactive”.
In the case of `CC(C)OC(=O)c1ccccc1C(=O)OC(C)C`, the outcome is reported as “inactive”.
With `CCCCCCC(C)OC(=O)CCCCC(=O)OC(C)CCCCCC` (stereo not given) the outcome was “inactive”.
In the case of `C=CC(F)(F)C(F)(F)C(F)(F)C(F)(F)C(F)(F)C(F)(F)C(F)(F)C(F)(F)F`, the outcome is reported as “inactive”.
With `C(=C(c1ccccc1)c1ccccc1)c1ccccc1` the outcome was “inactive”.
In the case of `O=C(O)C(F)(F)C(F)(F)C(F)(F)F`, the outcome is reported as “inactive”.
With `OC[C@@H](O)[C@@H](O)[C@H](O)[C@@H](O)CO` the outcome was “inactive”.
For `O=C(OCCOCCOCCOC(=O)c1ccccc1)c1ccccc1`, the outcome was “inactive”.
With `OCC(F)(F)C(F)(F)C(F)(F)F` the outcome was “inactive”.
With `O=C(CC(=O)C(F)(F)C(F)(F)F)C(F)(F)F` the outcome was “inactive”.
For `Oc1ccc(Nc2ccccc2)cc1`, the AC50 was 74.6 µM (active).
In the case of `COC(=O)CCC(F)(F)C(F)(F)C(F)(F)C(F)(F)F`, the outcome is reported as “inactive”.
In the case of `CCCCCCCOC(=O)c1ccccc1C(=O)OCCCCCCC`, the outcome is reported as “inactive”.
In the case of `OCC(F)(F)C(F)(F)C(F)(F)C(F)(F)C(F)(F)C(F)F`, the outcome is reported as “inactive”.
In the case of `FC(F)(F)C(F)(F)C(F)(F)C(F)(F)C(F)(F)C(F)(F)CC1CO1` (stereo not given), the outcome is reported as “inactive”.
With `CC/C=C\CCOC(=O)c1ccccc1` the outcome was “inactive”.
In the case of `CS(C)(=O)=O`, the outcome is reported as “inactive”.
For `C=CC(F)(F)C(F)(F)C(F)(F)C(F)(F)C(F)(F)C(F)(F)C(F)(F)C(F)(F)C=C`, the outcome was “inactive”.

System: not listed separately
Experiment: ATG_Sox_CIS: Attagene CIS-FACTORIAL HepG2 Assay for human SRY-box transcription factor (SOX) (AID 2282960)
Details: HepG2 Attagene cis-factorial SOX reporter, mRNA; actives raise or lower the signal
How it was run: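 After 24 h of chemical treatment, transfected HepG2 reporter cells are lysed for total RNA. Transcript levels come from RT-PCR with labelled primer extension and capillary electrophoresis, analysed bidirectionally versus DMSO.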
For `O=C(O)C(F)(F)C(F)(F)C(F)(F)C(F)(F)C(F)(F)C(F)(F)C(F)(F)C(F)(F)Cl`, the outcome was “inactive”.
For `Cc1ccc(S(=O)(=O)NCl)cc1`, the outcome was “inactive”.
For `CCCCCCCCCCCCCCCC[N+](C)(C)Cc1ccccc1`, the outcome was “inactive”.
In the case of `COC(=O)C1CCC(C(=O)OC)CC1` (stereo not given), the outcome is reported as “inactive”.
With `C=CC(F)(F)C(F)(F)C(F)(F)C(F)(F)C(F)(F)C(F)(F)C(F)(F)C(F)(F)F` the outcome was “inactive”.
In the case of `OC[C@@H](O)[C@@H](O)[C@H](O)[C@@H](O)CO`, the outcome is reported as “inactive”.
With `CS(C)(=O)=O` the outcome was “inactive”.

Target: Transcription factor Sp1 (Homo sapiens) (UniProt P08047)
Sequence (P08047 whole entry, looked up): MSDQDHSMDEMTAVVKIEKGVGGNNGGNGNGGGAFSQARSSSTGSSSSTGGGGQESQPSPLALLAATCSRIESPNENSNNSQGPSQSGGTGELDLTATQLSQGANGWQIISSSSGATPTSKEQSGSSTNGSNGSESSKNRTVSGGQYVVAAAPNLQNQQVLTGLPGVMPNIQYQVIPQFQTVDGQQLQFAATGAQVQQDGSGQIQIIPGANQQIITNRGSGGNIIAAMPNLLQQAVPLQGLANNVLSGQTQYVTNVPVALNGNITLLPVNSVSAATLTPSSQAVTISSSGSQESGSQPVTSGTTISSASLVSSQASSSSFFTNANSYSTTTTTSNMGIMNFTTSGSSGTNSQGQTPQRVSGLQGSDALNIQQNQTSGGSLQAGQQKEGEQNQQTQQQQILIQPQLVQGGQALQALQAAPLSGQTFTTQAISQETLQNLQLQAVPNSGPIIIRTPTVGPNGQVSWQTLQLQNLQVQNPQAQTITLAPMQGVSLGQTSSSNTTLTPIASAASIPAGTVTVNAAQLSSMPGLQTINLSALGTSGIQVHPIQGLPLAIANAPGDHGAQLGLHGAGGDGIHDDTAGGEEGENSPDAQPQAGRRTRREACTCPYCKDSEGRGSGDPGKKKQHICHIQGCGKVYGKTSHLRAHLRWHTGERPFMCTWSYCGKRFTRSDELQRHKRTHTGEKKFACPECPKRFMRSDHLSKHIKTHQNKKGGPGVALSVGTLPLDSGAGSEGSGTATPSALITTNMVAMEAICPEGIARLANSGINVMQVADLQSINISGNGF
Experiment: ATG_Sp1_CIS: Attagene CIS-FACTORIAL HepG2 Assay for human Specificity Protein 1 (Sp1) (AID 2282961)
Details: HepG2 Sp1 cis-reporter transcription, actives raise or lower the signal
How it was run: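 Sp1-driven reporter mRNA, read as capillary electrophoresis fluorescence after RT-PCR, in transiently transfected HepG2 cells dosed for 24 h; signal change in either direction relative to DMSO.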
With `O=C(O)C(F)(OC(F)(F)C(F)(OC(F)(F)C(F)(OC(F)(F)C(F)(F)C(F)(F)F)C(F)(F)F)C(F)(F)F)C(F)(F)F` (stereo not given) the outcome was “inactive”.
With `c1ccc(-c2ccccc2-c2ccccc2)cc1` the AC50 was 100 µM (active).
For `OCCCC(F)(F)C(F)(F)C(F)(F)C(F)(F)C(F)(F)C(F)(F)C(F)(F)F`, the AC50 was 96.5 µM (active) and the outcome was “inactive”.
For `Cc1ccc(S(=O)(=O)NCl)cc1`, the outcome was “inactive”.
For `C#C[C@]1(O)CC[C@H]2[C@@H]3CCc4cc(OC)ccc4[C@H]3CC[C@@]21C`, the outcome was “inactive”.
With `O=C(O)C(F)(F)C(F)(F)OC(F)(F)F` the outcome was “inactive”.
With `CCCCCCCCCCCCCCCC[N+](C)(C)Cc1ccccc1` the AC50 was 132 µM (active).
For `CCO[Si](CCC(F)(F)C(F)(F)C(F)(F)C(F)(F)C(F)(F)C(F)(F)F)(OCC)OCC`, the outcome was “inactive”.
With `C=C(C)C(=O)OCCC(F)(F)C(F)(F)C(F)(F)C(F)(F)C(F)(C(F)(F)F)C(F)(F)F` the outcome was “inactive”.
With `COC(=O)C1CCC(C(=O)OC)CC1` (stereo not given) the outcome was “inactive”.
With `CCCCCCC(C)OC(=O)CCCCC(=O)OC(C)CCCCCC` (stereo not given) the outcome was “inactive”.
In the case of `C(=C(c1ccccc1)c1ccccc1)c1ccccc1`, the outcome is reported as “inactive”.
For `O=C(O)C(F)(F)C(F)(F)C(F)(F)F`, the outcome was “inactive”.
In the case of `OC[C@@H](O)[C@@H](O)[C@H](O)[C@@H](O)CO`, the outcome is reported as “inactive”.
For `O=C(OCCOCCOCCOC(=O)c1ccccc1)c1ccccc1`, the outcome was “inactive”.
In the case of `OCC(F)(F)C(F)(F)C(F)(F)F`, the outcome is reported as “inactive”.
For `Oc1ccc(Nc2ccccc2)cc1`, the outcome was “inactive”.
For `CS(C)(=O)=O`, the outcome was “inactive”.
